Assay results reported in PubChem BioAssay (EPA / NIEHS).
Values joined by “and” are separate entries in the source; they are usually repeats but may differ in a detail not shown here. Equal entries are not always repeated. Active and inactive are the calls of the source. Rule for the calls: active = hit-call score of the fitted dose curve at least 0.9, where 1 is the maximum; inactive = score below 0.9.

Assay: BSK_3C_SRB: Viability Assessment in the BioMAP Diversity Plus: 3C Assay (AID 2283023);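 note: fitted both ways against DMSO so a hit may be signal rise or drop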
Conditions: primary human endothelial cells (HUVEC)
Method: BSK_3C is a cell-based, multiplexed-readout assay that uses umbilical vein endothelium, a human vascular primary cell, with measurements taken at 24 hours after chemical dosing in a 96-well plate.BSK_3C_SRB is an assay component measured in the BSK_3C assay. It measures 0.1% sulforhodamine related to cell death using Sulforhodamine staining technology.Data from the assay component BSK_3C_SRB was analyzed into 1 assay endpoint. This assay endpoint, BSK_3C_SRB, was analyzed with bidirectional fitting relative to DMSO as the negative control and baseline of activity. Using a type of viability reporter, gain or loss-of-signal activity can be used to understand changes in the signaling. Furthermore, this assay endpoint can be referred to as a primary readout, because this assay has produced multiple assay endpoints where this one serves a signaling function. To generalize the intended target to other relatable targets, this assay endpoint is annotated to the cell morphology intended target family, where the subfamily is cell conformation.
The levels of cell surface (or secreted, indicated by the prefix "s") biomarker endpoints were measured by ELISA. Overt cytotoxicity to cells in confluent adherent cultures (all systems other than the BT system) was assessed by measuring total protein levels using sulforhodamine B (SRB) staining in parallel cultures at the time of biomarker measurements, indicated as SRB endpoints. For proliferation assays for adherent cell types, individual cell types are cultured at sub-confluence and relative cell numbers quantified by SRB staining at time points optimized for each system (48 h: 3C and CASM3C systems; 72 h: BT and HDF3CGF systems; 96 h: SAg system). SRB was performed by staining cells with 0.1% SRB after fixation with 10% TCA and reading wells at 560 nm.Viability and proliferation of PBMC (T cells) was quantified by Alamar Blue reduction for the SAg and BT systems. For PBMC viability (referred to as PBMC Cytotoxicity within the assay endpoint names), cells were plated (75,000/well in a 96-well plate) and then chemical samples added for 1 h before addition of activators, SEB and TSST-1 (20 ng/mL final concentration each). Cells were incubated for 90 h. Then, Alamar Blue (20 uL/well) (Invitrogen, Cat DAL1100) was added for 6 h, and the plates were read with a fluorescence microplate reader at 546/580 nm (excitation/emission). For PBMC proliferation, cells were plated and activated as above but incubated for only 16 h prior to addition of Alamar Blue. Plates were read after 6 h.
With N#[N+]c1ccc2c(S(=O)(=O)[O-])cccc2c1O the outcome was “inactive”.
With C=CC(=O)OCC(Br)CBr (stereo unspecified) the AC50 was 32.5 µM (active).
With C#CC1(O)CC[C@H]2[C@@H]3CCC4=CCCC[C@@H]4[C@H]3CC[C@@]21C (stereo partly specified) the AC50 was 6.9 µM (active).
With O=c1c2ccccc2oc2ccccc12 the outcome was “inactive”.
In the case of CC(C)C(=O)C(C)C, the outcome is reported as “inactive”.
With c1ccc2c(c1)ccc1cc3c(ccc4ccccc43)cc12 the outcome was “inactive”.
With C=CC=CC=CCCCCC the outcome was “inactive”.
With S=C(NC1CCCCC1)NC1CCCCC1 the outcome was “inactive”.
For CCO[Si](CCCN=C=O)(OCC)OCC, the outcome was “inactive”.
For CCOc1nc(F)cc2nc(S(=O)(=O)Nc3c(Cl)cccc3C(=O)OC)nn12, the outcome was “inactive”.
For O=C1CCCN1CCO, the outcome was “inactive”.
In the case of CCCCCCCCc1ccc(Nc2ccc(CCCCCCCC)cc2)cc1, the outcome is reported as “inactive”.
With Nc1ccc(N)c(Cl)c1 the AC50 was 28.6 µM (active) and 30.6 µM (active).
With CCCCC/C=C\C/C=C\CCCCCCCC(=O)OC the outcome was “inactive”.
In the case of C/C=C\C/C=C/CCCCCCCCOC(C)=O, the outcome is reported as “inactive”.
For CC1OC1C1CCC2(C)OC2C1 (stereo unspecified), the outcome was “inactive”.
For CN1C(=O)N(C)C(O)C1O (stereo unspecified), the outcome was “inactive”.
With O=C(c1ccc(O)cc1)c1ccc(O)cc1O the outcome was “inactive”.
With CCCCNc1ccc(NCCCC)c2c1C(=O)c1ccccc1C2=O the outcome was “inactive”.
In the case of c1ccc(-c2ccccn2)nc1, the outcome is reported as “inactive”.
With CCCCCCCCCCCCCCCC[N+](C)(C)CC the AC50 was 0.697 µM (active).
For CO[Si](OC)(OC)c1ccccc1, the outcome was “inactive”.
With COCc1c(C(C)C)nc(C(C)C)c(/C=C/[C@@H](O)C[C@@H](O)CC(=O)O)c1-c1ccc(F)cc1 the AC50 was 0.0434 µM (active).
With C=C[Si](OC(C)=O)(OC(C)=O)OC(C)=O the outcome was “inactive”.
In the case of C=CCOc1c(Br)cc(Br)cc1Br, the AC50 is reported as 29.3 µM (active).
For CCO[Si](C)(OCC)OCC, the outcome was “inactive”.
For COc1ccc2nc(N)sc2c1, the outcome was “inactive”.
For C=CCOCC(O)CCl (stereo unspecified), the outcome was “inactive”.
For O=C(Nc1ccccc1SSc1ccccc1NC(=O)c1ccccc1)c1ccccc1, the outcome was “inactive”.
For CCOC(=O)c1ccccc1C(=C1C=C(Br)C(=O)C(Br)=C1)c1cc(Br)c(O)c(Br)c1, the AC50 was 21.7 µM (active) and 23.7 µM (active).
For CC(C)(c1cc(Br)c(OCCO)c(Br)c1)c1cc(Br)c(OCCO)c(Br)c1, the AC50 was 19.3 µM (active).
For CCCCC(CC)COC(=O)c1ccccc1O (stereo unspecified), the AC50 was 15.7 µM (active).
In the case of O=C(Cl)c1cc(C(=O)Cl)cc(C(=O)Cl)c1, the AC50 is reported as 20 µM (active).
For CCCCC(CC)COCC1CO1 (stereo unspecified), the outcome was “inactive”.
For O=Nc1ccc(O)cc1, the outcome was “inactive”.
In the case of c1ccc2c(c1)ccc1ncccc12, the AC50 is reported as 14.3 µM (active).
